{
  "source": "PubChem BioAssay (NCATS)",
  "note": "Where “and” joins values, the source holds several entries; their conditions need not be identical. Equal entries are not always repeated. Inconclusive results are not listed. Calls of active or inactive are those of the source. Unless noted, the call rests on the fitted dose curve; in most records, active means well fitted curve in the direction sought with a large enough effect; inconclusive means small, poorly fitted or top-dose-only effect, or another doubt; inactive means no such curve, though single readings can be large; an effect the other way counts as inactive or inconclusive. Numbered stars: 1 amine (or outer) side, 2 acyl side, 3 side chain; on linkers, the order of the positions; unused ones are H or OH. Bridge positions count the residues as written; N and C are the ends. Square brackets hold non-standard residues; d marks the D form. Peptide text beside a SMILES is read from it. I, II: the chains in the order shown. Actinocin(9to1) = Cc1c2oc3c(C)ccc(C(=O)[*:1])c3nc-2c(C(=O)[*:2])c(N)c1=O; NMeV = CN[C@H](C(=O)O)C(C)C; Sar = CNCC(=O)O",
  "data": [
    {"test_system": "not listed separately", "experiment": "VSVG counterscreen qHTS to identify inhibitors of SARS-CoV-2 cell entry (AID 1645847; calls by dose curve; further: nearly all actives have a fitted effect of over 65% in size; further: potency means the concentration at half of the fitted maximal effect)", "conditions": "VSV-G pseudotyped particle entry, luciferase; series mostly up to 57.2 µM", "summary_of_the_method": "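Entry of VSV-G pseudotyped particles into human ACE2-expressing HEK293 cells was measured by luciferase luminescence 48 h after infection, with compound added 1 h beforehand.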", "values": [
      {"smiles": "N[C@@H](Cc1ccc(N(CCCl)CCCl)cc1)C(=O)O", "Potency": "152 nM (active)"},
      {"smiles": "CCCc1cc(=O)[nH]c(=S)[nH]1", "Potency": "inactive"},
      {"smiles": "Cc1cn([C@H]2C[C@H](N=[N+]=[N-])[C@@H](CO)O2)c(=O)[nH]c1=O", "Potency": "429 nM (active)"},
      {"smiles": "COc1c(C)c2c(c(O)c1C/C=C(\\C)CCC(=O)O)C(=O)OC2", "Potency": "482 nM (active)"},
      {"smiles": "COC(=O)Nc1nc2ccc(C(=O)c3cccs3)cc2[nH]1", "Potency": "152 nM (active)"},
      {"smiles": "Cc1c2oc3c(C)ccc(C(=O)N[C@@H]4C(=O)N[C@H](C(C)C)C(=O)N5CCC[C@H]5C(=O)N(C)CC(=O)N(C)[C@@H](C(C)C)C(=O)O[C@@H]4C)c3nc-2c(C(=O)N[C@@H]2C(=O)N[C@H](C(C)C)C(=O)N3CCC[C@H]3C(=O)N(C)CC(=O)N(C)[C@@H](C(C)C)C(=O)O[C@@H]2C)c(N)c1=O", "note": "(I: T[dV]P[Sar][NMeV] / II: T[dV]P[Sar][NMeV]; ester I:1-I:C, II:1-II:C; linker I:N-II:N via Actinocin(9to1))", "Potency": "42.9 nM (active)"},
      {"smiles": "COC(c1ccccc1)(c1ccccc1)[C@H](Oc1nc(C)cc(C)n1)C(=O)O", "Potency": "inactive"},
      {"smiles": "Clc1ccc(COC(Cn2ccnc2)c2ccc(Cl)cc2Cl)cc1", "note": "(stereo not drawn)", "Potency": "12100 nM (active)"},
      {"smiles": "CN1CCC(=C2c3ccccc3C=Cc3ccccc32)CC1", "Potency": "192 nM (active)"},
      {"smiles": "C=C(CC)C(=O)c1ccc(OCC(=O)O)c(Cl)c1Cl", "Potency": "1920 nM (active)"},
      {"smiles": "CC[C@]1(O)C[C@@H]2CN(CCc3c([nH]c4ccccc34)[C@@](C(=O)OC)(c3cc4c(cc3OC)N(C)[C@H]3[C@@](O)(C(=O)OC)[C@H](OC(C)=O)[C@]5(CC)C=CCN6CC[C@]43[C@@H]65)C2)C1", "Potency": "34.1 nM (active)"},
      {"smiles": "CC(C)(C)C(=O)OCOP(=O)(COCCn1cnc2c(N)ncnc21)OCOC(=O)C(C)(C)C", "Potency": "15.2 nM (active)"},
      {"smiles": "COc1c(C)c2c(c(O)c1C/C=C(\\C)CCC(=O)OCCN1CCOCC1)C(=O)OC2", "Potency": "429 nM (active)"},
      {"smiles": "CCc1c2c(nc3ccc(OC(=O)N4CCC(N5CCCCC5)CC4)cc13)-c1cc3c(c(=O)n1C2)COC(=O)[C@]3(O)CC", "Potency": "171 nM (active)"},
      {"smiles": "CCC1=C[C@@H]2CN(C1)Cc1c([nH]c3ccccc13)[C@@](C(=O)OC)(c1cc3c(cc1OC)N(C)[C@H]1[C@@](O)(C(=O)OC)[C@H](OC(C)=O)[C@]4(CC)C=CCN5CC[C@]31[C@@H]54)C2", "Potency": "1670 nM (active)"}
    ]},
    {"target": "Papain (Carica papaya) (UniProt P00784)", "sequence (P00784 whole entry, looked up)": "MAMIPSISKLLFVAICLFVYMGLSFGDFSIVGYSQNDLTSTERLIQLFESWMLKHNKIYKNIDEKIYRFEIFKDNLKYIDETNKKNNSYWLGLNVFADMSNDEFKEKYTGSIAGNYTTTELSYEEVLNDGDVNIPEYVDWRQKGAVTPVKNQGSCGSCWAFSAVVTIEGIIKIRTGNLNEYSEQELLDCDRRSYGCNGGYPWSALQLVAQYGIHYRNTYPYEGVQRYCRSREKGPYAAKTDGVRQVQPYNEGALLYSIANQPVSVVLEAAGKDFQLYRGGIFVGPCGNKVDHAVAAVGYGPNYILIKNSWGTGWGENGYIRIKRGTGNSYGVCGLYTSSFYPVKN", "experiment": "Primary qHTS assay for inhibitors of the protease papain (AID 1645873);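 further: papain turnover of Z-FR-AMC read as the AMC fluorescence gain over 10 min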; further: potency means the concentration at half of the fitted maximal effect", "conditions": "papain Z-FR-AMC cleavage, AMC fluorescence; series mostly up to 49.8 µM", "values": [
      {"smiles": "c1ccc(C2CC2)c(OCC2=NCCN2)c1", "Potency": "inactive"},
      {"smiles": "Cc1ccc(S(=O)(=O)N[C@@H](CCCCN)C(=O)CCl)cc1", "Potency": "14100 nM (active)"},
      {"smiles": "CC(C)=CCOc1c2occc2cc2ccc(=O)oc12", "Potency": "inactive"}
    ]},
    {"test_system": "not listed separately", "experiment": "Primary qHTS for inhibitors of nuclear receptor binding SET domain protein 2 (NSD2) in an isogenic RCH-ACV NSD2 p.E1099K mutant (9B) (AID 1645876); further: nearly all actives have a fitted effect of over 70% in size; further: potency means the concentration at half of the fitted maximal effect", "conditions": "RCH-ACV NSD2 E1099K (9B) viability, CellTiter-Glo, 72 h; series mostly up to 44.9 µM", "values": [
      {"smiles": "O=C1CC[C@@]2(O)[C@H]3Cc4ccc(O)c5c4[C@@]2(CCN3CC2CC2)[C@H]1O5", "Potency": "inactive"},
      {"smiles": "Clc1ccc(CCC(Cn2ccnc2)Sc2c(Cl)cccc2Cl)cc1", "note": "(stereo not drawn)", "Potency": "18.8 µM (active) and 18.6 µM (active)"},
      {"smiles": "N[C@@H](Cc1ccc(N(CCCl)CCCl)cc1)C(=O)O", "Potency": "2.99 µM (active) and 2.63 µM (active)"},
      {"smiles": "CCOP(=S)(OCC)Oc1cc(C)nc(C(C)C)n1", "Potency": "inactive"},
      {"smiles": "CC(C)(C)CC(C)(C)c1ccc(O)cc1", "Potency": "24.3 µM (active)"},
      {"smiles": "Oc1cc(Cl)ccc1Oc1ccc(Cl)cc1Cl", "Potency": "6.24 µM (active)"},
      {"smiles": "CCN(C(C)=O)c1cccc(-c2ccnc3c(C#N)cnn23)c1", "Potency": "inactive"},
      {"smiles": "C=C1C[C@@H]2[C@H](CC[C@]3(C)C(=O)CC[C@@H]23)[C@@]2(C)C=CC(=O)C=C12", "Potency": "16.8 µM (active) and 26.3 µM (active)"},
      {"smiles": "CC(C)(C)NCC(O)c1cc(Cl)c(N)c(Cl)c1", "note": "(stereo not drawn)", "Potency": "inactive"},
      {"smiles": "CO[C@]12CC[C@@]3(C[C@@H]1[C@](C)(O)C(C)(C)C)[C@@H]1Cc4ccc(O)c5c4[C@@]3(CCN1CC1CC1)[C@H]2O5", "Potency": "6.05 µM (active)"},
      {"smiles": "CC1NCCOC1c1ccccc1", "note": "(stereo not drawn)", "Potency": "inactive"},
      {"smiles": "C[C@H]1O[C@@H](O[C@H]2[C@@H](O)C[C@H](O[C@H]3[C@@H](O)C[C@H](O[C@H]4CC[C@@]5(C)[C@H](CC[C@@H]6[C@@H]5CC[C@]5(C)[C@@H](C7=CC(=O)OC7)CC[C@]65O)C4)O[C@@H]3C)O[C@@H]2C)C[C@H](O)[C@@H]1O", "Potency": "16.8 nM (active) and 19.2 nM (active)"},
      {"smiles": "O=c1oc2ccccc2c(O)c1C(CC(O)c1ccc(-c2ccc(Br)cc2)cc1)c1ccccc1", "note": "(stereo not drawn)", "Potency": "inactive"},
      {"smiles": "CCCC1CCCCN1", "note": "(stereo not drawn)", "Potency": "inactive"},
      {"smiles": "C=CCN1CC[C@]23c4c5ccc(O)c4O[C@H]2C(=O)CC[C@@]3(O)[C@H]1C5", "Potency": "inactive"},
      {"smiles": "O=C(NC(O)C(Cl)(Cl)Cl)NC(O)C(Cl)(Cl)Cl", "note": "(stereo not drawn)", "Potency": "inactive"},
      {"smiles": "O=C(O)c1ccc2[nH]cc(CCCCN3CC=C(c4ccccc4)CC3)c2c1", "Potency": "inactive"},
      {"smiles": "NP(N)(=O)NC(=O)c1ccc(F)cc1", "Potency": "inactive"}
    ]},
    {"test_system": "not listed separately", "experiment": "Primary qHTS for inhibitors of nuclear receptor binding SET domain protein 2 (NSD2) in an RCH-ACV wild type WT cells (2C) (AID 1645877); further: nearly all actives have a fitted effect of over 70% in size; further: potency means the concentration at half of the fitted maximal effect", "conditions": "RCH-ACV NSD2 WT (2C) viability, CellTiter-Glo, 72 h; series mostly up to 44.9 µM", "values": [
      {"smiles": "O=C1CC[C@@]2(O)[C@H]3Cc4ccc(O)c5c4[C@@]2(CCN3CC2CC2)[C@H]1O5", "Potency": "inactive"},
      {"smiles": "Clc1ccc(CCC(Cn2ccnc2)Sc2c(Cl)cccc2Cl)cc1", "note": "(stereo not drawn)", "Potency": "11.9 µM (active) and 20.9 µM (active)"},
      {"smiles": "N[C@@H](Cc1ccc(N(CCCl)CCCl)cc1)C(=O)O", "Potency": "2.66 µM (active) and 2.35 µM (active)"},
      {"smiles": "CCOP(=S)(OCC)Oc1cc(C)nc(C(C)C)n1", "Potency": "inactive"},
      {"smiles": "Oc1cc(Cl)ccc1Oc1ccc(Cl)cc1Cl", "Potency": "6.24 µM (active)"},
      {"smiles": "c1ccc(C2CC2)c(OCC2=NCCN2)c1", "Potency": "inactive"},
      {"smiles": "Cc1ccc(S(=O)(=O)N[C@@H](CCCCN)C(=O)CCl)cc1", "Potency": "inactive"},
      {"smiles": "C=C1C[C@@H]2[C@H](CC[C@]3(C)C(=O)CC[C@@H]23)[C@@]2(C)C=CC(=O)C=C12", "Potency": "11.9 µM (active) and 18.6 µM (active)"},
      {"smiles": "CC(C)(C)NCC(O)c1cc(Cl)c(N)c(Cl)c1", "note": "(stereo not drawn)", "Potency": "inactive"},
      {"smiles": "CO[C@]12CC[C@@]3(C[C@@H]1[C@](C)(O)C(C)(C)C)[C@@H]1Cc4ccc(O)c5c4[C@@]3(CCN1CC1CC1)[C@H]2O5", "Potency": "6.79 µM (active)"},
      {"smiles": "CC1NCCOC1c1ccccc1", "note": "(stereo not drawn)", "Potency": "inactive"},
      {"smiles": "C[C@H]1O[C@@H](O[C@H]2[C@@H](O)C[C@H](O[C@H]3[C@@H](O)C[C@H](O[C@H]4CC[C@@]5(C)[C@H](CC[C@@H]6[C@@H]5CC[C@]5(C)[C@@H](C7=CC(=O)OC7)CC[C@]65O)C4)O[C@@H]3C)O[C@@H]2C)C[C@H](O)[C@@H]1O", "Potency": "42.2 nM (active) and 85.8 nM (active)"},
      {"smiles": "COc1ccc2c(c1OC)CN1CCc3cc4c(cc3C1C2)OCO4", "note": "(stereo not drawn)", "Potency": "10.6 µM (active)"},
      {"smiles": "CCCC1CCCCN1", "note": "(stereo not drawn)", "Potency": "inactive"},
      {"smiles": "O=C(NC(O)C(Cl)(Cl)Cl)NC(O)C(Cl)(Cl)Cl", "note": "(stereo not drawn)", "Potency": "inactive"},
      {"smiles": "O=C(O)c1ccc2[nH]cc(CCCCN3CC=C(c4ccccc4)CC3)c2c1", "Potency": "inactive"},
      {"smiles": "NP(N)(=O)NC(=O)c1ccc(F)cc1", "Potency": "inactive"}
    ]}
  ]
}
